# Test results taken from PMC4242493, “Sequence specificity incompletely defines the genome-wide occupancy of Myc”.
# Whole data set: some 33,000 sequences, median “normalized occupancy” near 0.075, cut for the highest 2% near 0.095. The sample as a whole holds a higher share of the highest values than the screen did.
# Biological target: MaxL homodimer (Homo sapiens, UniProt P61244 1-160)
# Test: universal protein-binding microarray (PBM); PBS-based mixture, 10 nM His-tagged protein dimer, 2% milk, 200 ng/uL BSA, 50 ng/uL salmon testes DNA, 0.02% TX-100; detection with Alexa 488 anti-His antibody;; high values mean tight binding
# Conditions: protein: recombinant; tags: C-terminal His-tag (pET21a); chain copies: 2; dsDNA, one strand shown
# Outline: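 His-tagged protein dimer at 10 nM was incubated on Agilent 4 x 44 K arrays with the 'all 10-mer' universal design. Bound protein was tagged with 10 ng/μL fluorophore-conjugated anti-His antibody, and arrays were scanned on a GenePix 4400A. Binding occupancy for each 8-mer is its fluorescence intensity normalised to the highest-ranked 8-mer's intensity.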
# MaxL homodimer, sequence (P61244 whole entry): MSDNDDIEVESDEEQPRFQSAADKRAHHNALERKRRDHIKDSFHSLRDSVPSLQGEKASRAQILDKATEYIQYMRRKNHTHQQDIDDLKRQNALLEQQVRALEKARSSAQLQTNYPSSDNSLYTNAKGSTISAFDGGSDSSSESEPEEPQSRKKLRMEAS
row,Sequence,binding signal
1,ATAGCATG,0.103 normalized occupancy
2,AGCGTGTG,0.0954 normalized occupancy
3,GGTGCAAA,0.0755 normalized occupancy
4,CGCATGCC,0.116 normalized occupancy
5,ACGCGCGT,0.0896 normalized occupancy
6,AGGTGGGC,0.0818 normalized occupancy
7,AATGGTAC,0.0764 normalized occupancy
8,CAACATGC,0.094 normalized occupancy
9,AGTGCACG,0.0853 normalized occupancy
10,ACAACACA,0.0849 normalized occupancy
11,AAACAACG,0.079 normalized occupancy
12,CCTGCACG,0.0845 normalized occupancy
13,AGATGCTG,0.078 normalized occupancy
14,ACGTAGCG,0.0805 normalized occupancy
15,CACCCGTA,0.0782 normalized occupancy
16,CCACGCCA,0.0991 normalized occupancy
17,GTCGTGTA,0.0822 normalized occupancy
18,AAGTGATA,0.0795 normalized occupancy
19,GGTGCACA,0.078 normalized occupancy
20,AACGTTGC,0.0766 normalized occupancy
21,CATACGGG,0.0812 normalized occupancy
22,CATCACGG,0.0829 normalized occupancy
23,CACGCACA,0.0923 normalized occupancy
24,ACCATATG,0.118 normalized occupancy
25,ACCTTATG,0.0812 normalized occupancy

row,Sequence,binding signal
1,CCCACAAA,0.075 normalized occupancy
2,CTGCGTGA,0.0818 normalized occupancy
3,CGTAATTC,0.0757 normalized occupancy
4,GCAGCACA,0.0778 normalized occupancy
5,AACGTGGG,0.114 normalized occupancy
6,AGAGTGCA,0.0743 normalized occupancy
7,ATACGCAG,0.0734 normalized occupancy
8,CCTACAGG,0.0722 normalized occupancy
9,ACACGATG,0.0969 normalized occupancy
10,AATGCCCC,0.0836 normalized occupancy
11,ATCACGCC,0.0864 normalized occupancy
12,AAGCATCA,0.076 normalized occupancy
13,GAGCACAA,0.0775 normalized occupancy
14,CACGCACC,0.0913 normalized occupancy
15,CAACGAGA,0.0767 normalized occupancy
16,TAGGAAAA,0.0729 normalized occupancy
17,AGCATGGG,0.106 normalized occupancy
18,CGAAAATC,0.0726 normalized occupancy
19,CCGCATAA,0.0821 normalized occupancy
20,GCATATCC,0.0834 normalized occupancy
21,ATCGCATG,0.108 normalized occupancy
22,GTGTGAGA,0.0806 normalized occupancy
23,CACGCCTC,0.0974 normalized occupancy
24,ATGCACGG,0.0875 normalized occupancy
25,CAGCACGA,0.0909 normalized occupancy

row,Sequence,binding signal
1,ACGTGGTG,0.1 normalized occupancy
2,GCATGCTA,0.112 normalized occupancy
3,CCCTTGCA,0.0735 normalized occupancy
4,ACATGCGT,0.127 normalized occupancy
5,AGATAGGC,0.078 normalized occupancy
6,ACAGCTAT,0.0762 normalized occupancy
7,ACCGTGTC,0.072 normalized occupancy
8,ATGAGAGC,0.078 normalized occupancy
9,CACTTTGA,0.0776 normalized occupancy
10,CATGGTCG,0.0925 normalized occupancy
11,GACGTTTA,0.0757 normalized occupancy
12,CATGCCCC,0.0965 normalized occupancy
13,ATGACGTG,0.0885 normalized occupancy
14,AGGTTTTA,0.0742 normalized occupancy
15,AGGGCATA,0.0779 normalized occupancy
16,AACCATGC,0.106 normalized occupancy
17,CTCAATCA,0.0801 normalized occupancy
18,ATACGCAT,0.0968 normalized occupancy
19,ACGTGGCA,0.106 normalized occupancy
20,ACAGGGAG,0.0726 normalized occupancy
21,CGCGTGAG,0.109 normalized occupancy
22,GTGTGTGA,0.0839 normalized occupancy
23,ACGCCACG,0.0993 normalized occupancy
24,TTGAGAAA,0.0807 normalized occupancy
25,AGCGTGAC,0.101 normalized occupancy

row,Sequence,binding signal
1,CCGTTTGA,0.0729 normalized occupancy
2,ATTATGTA,0.0828 normalized occupancy
3,CATGGGGA,0.1 normalized occupancy
4,AGCATCCG,0.0757 normalized occupancy
5,ATTGGGGC,0.0771 normalized occupancy
6,GACGTGCC,0.0841 normalized occupancy
7,AGATGACT,0.0724 normalized occupancy
8,GGGTTCTA,0.0754 normalized occupancy
9,CTACTGTC,0.0719 normalized occupancy
10,ACGCATCA,0.0829 normalized occupancy
11,AATGCAAC,0.0776 normalized occupancy
12,ACACATAT,0.0874 normalized occupancy
13,GGGTGCAA,0.0755 normalized occupancy
14,GTTCTCCA,0.0767 normalized occupancy
15,CCACGCAG,0.0904 normalized occupancy
16,ATGCGGAG,0.0844 normalized occupancy
17,TATGCTGA,0.0773 normalized occupancy
18,GCATGGTA,0.106 normalized occupancy
19,CCATGCAG,0.0965 normalized occupancy
20,GCACGTAC,0.0883 normalized occupancy
21,AGTGCTAG,0.0731 normalized occupancy
22,ATTCCATC,0.0772 normalized occupancy
23,CACGTGAC,0.464 normalized occupancy
24,GCACGTGA,0.36 normalized occupancy
25,CACCGTGC,0.0868 normalized occupancy

row,Sequence,binding signal
1,CTAGCACA,0.0827 normalized occupancy
2,CTGGCACA,0.0744 normalized occupancy
3,CACGCACG,0.096 normalized occupancy
4,CTCCTTCC,0.081 normalized occupancy
5,AGGCGTGG,0.098 normalized occupancy
6,AGGATGTA,0.0795 normalized occupancy
7,ACTGCGGA,0.0741 normalized occupancy
8,ATGATGCG,0.0869 normalized occupancy
9,TCCGAAAA,0.0774 normalized occupancy
10,GCGTGGCA,0.121 normalized occupancy
11,GGCATCAC,0.0813 normalized occupancy
12,CATGCCGC,0.105 normalized occupancy
13,AGTGTTAC,0.0737 normalized occupancy
14,ACTATAAC,0.0847 normalized occupancy
15,AGCGTTGG,0.0764 normalized occupancy
16,CACGGGGA,0.0894 normalized occupancy
17,CAGTGATG,0.0746 normalized occupancy
18,CCACACCA,0.0899 normalized occupancy
19,CCTGCATC,0.0807 normalized occupancy
20,CAACGCGA,0.0767 normalized occupancy
21,CCTCCTCC,0.0782 normalized occupancy
22,ACGTGAAC,0.0842 normalized occupancy
23,AATACATG,0.0934 normalized occupancy
24,CGCATGTA,0.105 normalized occupancy
25,ATTCATAA,0.0836 normalized occupancy

row,Sequence,binding signal
1,GACGCTAC,0.0742 normalized occupancy
2,GCCTGCCA,0.072 normalized occupancy
3,AGCTACAA,0.0722 normalized occupancy
4,AGTGCTGC,0.072 normalized occupancy
5,CAGTACTA,0.0775 normalized occupancy
6,AATGTTTA,0.0748 normalized occupancy
7,CGGCATGA,0.0962 normalized occupancy
8,CCCGTAAA,0.0752 normalized occupancy
9,GCGTGCTA,0.117 normalized occupancy
10,CTCGTGAC,0.104 normalized occupancy
11,AGTGGTCA,0.0751 normalized occupancy
12,GATGCAAA,0.0761 normalized occupancy
13,CCCAGTTA,0.0735 normalized occupancy
14,CATGCACA,0.0961 normalized occupancy
15,AGAACGTG,0.1 normalized occupancy
16,TGAGAGAA,0.0879 normalized occupancy
17,CATGTGGC,0.165 normalized occupancy
18,CCAAACGC,0.073 normalized occupancy
19,GCCTCTCC,0.076 normalized occupancy
20,CAAATGCA,0.0784 normalized occupancy
21,ACGTGGCG,0.107 normalized occupancy
22,TAGACACA,0.0829 normalized occupancy
23,ACGCACAA,0.0775 normalized occupancy
24,GTGTTAAA,0.0743 normalized occupancy
25,ACGTAGGC,0.0765 normalized occupancy

row,Sequence,binding signal
1,ATAGCGAA,0.0727 normalized occupancy
2,AACATGCT,0.0905 normalized occupancy
3,ATAATGTG,0.095 normalized occupancy
4,GAAATTTA,0.0725 normalized occupancy
5,GGCGTGTA,0.0895 normalized occupancy
6,CCCACGAG,0.0996 normalized occupancy
7,AACATGAC,0.0831 normalized occupancy
8,ATAACGTA,0.0784 normalized occupancy
9,AAATTGCC,0.0721 normalized occupancy
10,GGACCGAC,0.0727 normalized occupancy
11,AACGTTCA,0.0836 normalized occupancy
12,CGCATCCC,0.0821 normalized occupancy
13,TCATGGGA,0.0807 normalized occupancy
14,CGCATGGA,0.106 normalized occupancy
15,AGAGTTTG,0.073 normalized occupancy
16,AGAGCGTA,0.0758 normalized occupancy
17,GAATTACC,0.072 normalized occupancy
18,ACGGCATA,0.0754 normalized occupancy
19,AAGAACTC,0.0732 normalized occupancy
20,CCGAGAGA,0.0728 normalized occupancy
21,CAACGTAG,0.0762 normalized occupancy
22,AGGTGGAG,0.0827 normalized occupancy
23,AGCACGAG,0.0964 normalized occupancy
24,CAACGTGG,0.154 normalized occupancy
25,GACGGCGA,0.0752 normalized occupancy

row,Sequence,binding signal
1,GCAAAGGA,0.0773 normalized occupancy
2,AACTCCAG,0.0726 normalized occupancy
3,AACAAACC,0.074 normalized occupancy
4,CAGGGGGA,0.0851 normalized occupancy
5,ACGTGACG,0.0972 normalized occupancy
6,GTTAGACA,0.0808 normalized occupancy
7,ATCGTGGG,0.0895 normalized occupancy
8,CGAATGCA,0.0799 normalized occupancy
9,CGCGCGGA,0.0836 normalized occupancy
10,AGATGCGG,0.0753 normalized occupancy
11,ACATGTTA,0.0993 normalized occupancy
12,CGGCGTGC,0.0923 normalized occupancy
13,CGACCTCG,0.0723 normalized occupancy
14,CACGTTCG,0.0852 normalized occupancy
15,CACCTGGC,0.103 normalized occupancy
16,CACATGGA,0.162 normalized occupancy
17,GTGTGTCA,0.0887 normalized occupancy
18,ATTATTCG,0.0765 normalized occupancy
19,AACGTTTC,0.0739 normalized occupancy
20,ACATGAAT,0.0965 normalized occupancy
21,ATGCATCG,0.0835 normalized occupancy
22,ATGTTCAG,0.0809 normalized occupancy
23,ACACATAA,0.082 normalized occupancy
24,CTGTGTGC,0.0783 normalized occupancy
25,ACGAAAGC,0.0763 normalized occupancy

row,Sequence,binding signal
1,TCTTCGCA,0.0796 normalized occupancy
2,AATGCATC,0.0763 normalized occupancy
3,GTGCACTA,0.0769 normalized occupancy
4,AACGAGGG,0.0775 normalized occupancy
5,GGCCCACA,0.0789 normalized occupancy
6,GCATGCCA,0.108 normalized occupancy
7,AGTCACGC,0.0989 normalized occupancy
8,GATGCCCA,0.0798 normalized occupancy
9,CAATTTCA,0.0751 normalized occupancy
10,CAATGTGC,0.0924 normalized occupancy
11,CACACATC,0.0888 normalized occupancy
12,ACATGTGC,0.197 normalized occupancy
13,GTAGTCTA,0.0723 normalized occupancy
14,CACAGTCA,0.0797 normalized occupancy
15,GTATGCCA,0.0806 normalized occupancy
16,CGTTGAGC,0.0723 normalized occupancy
17,GGCGTGAC,0.0927 normalized occupancy
18,AGCGCATG,0.109 normalized occupancy
19,CAATGAGC,0.074 normalized occupancy
